The sample as a whole holds a higher share of the strongest signals than the screen did.
Columns and labels:
Test in all cases: glycan array binding signal (z-score within array); higher = stronger binding
Details in all cases: glycan notation: IUPAC condensed, linker removed
GalNAc(b1-3)Gal = molecular target: GalNAc(b1-3)Gal
Method in brief: (§1)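 Glycan array data were curated from 3228 arrays in the Consortium for Functional Glycomics database and kept only where the protein sequence was available. Glycan names were converted to IUPAC-condensed notation, and columns mapping to the same glycan were averaged. The binding signal is a within-array Z-score, averaged across arrays of the same protein sequence at different concentrations or buffers and across linkers. Negative Z-scores can be read as non-binding.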

GalNAc(b1-4)Gal(b1-4)Glc = molecular target: GalNAc(b1-4)Gal(b1-4)Glc
Method in brief: as §1

[1] = molecular target: Glc(a1-4)Glc(a1-4)Glc(a1-4)Glc
Method in brief: as §1

[2] = molecular target: GlcNAc(a1-4)Gal(b1-4)GalNAc
Method in brief: as §1

GlcNAc(b1-3)Gal = molecular target: GlcNAc(b1-3)Gal
Method in brief: as §1

[3] = molecular target: GlcNAc(b1-3)[GlcNAc(b1-4)][GlcNAc(b1-6)]GlcNAc
Method in brief: as §1

Kdn(a2-6)Gal(b1-4)GlcNAc = molecular target: Kdn(a2-6)Gal(b1-4)GlcNAc
Method in brief: as §1

Man(a1-2)Man(a1-3)Man = molecular target: Man(a1-2)Man(a1-3)Man
Method in brief: as §1

[4] = molecular target: Neu5Ac(a2-3)Gal(b1-3)GalNAc(b1-4)[Neu5Ac(a2-3)]Gal(b1-4)Glc
Method in brief: as §1

[5] = molecular target: Neu5Ac(a2-3)Gal(b1-3)[Fuc(a1-4)]GlcNAc
Method in brief: as §1

[6] = molecular target: Neu5Ac(a2-3)Gal(b1-3)[Neu5Ac(a2-3)Gal(b1-4)]GlcNAc
Method in brief: as §1

[7] = molecular target: Neu5Ac(a2-3)Gal(b1-4)GlcNAc
Method in brief: as §1

[8] = molecular target: Neu5Ac(a2-3)Gal(b1-4)GlcNAc(b1-2)Man(a1-3)[GlcNAc(b1-2)Man(b1-4)GlcNAc(b1-2)Man(a1-6)]Man(b1-4)GlcNAc(b1-4)GlcNAc
Method in brief: as §1

[9] = molecular target: Neu5Ac(a2-3)Gal(b1-4)[Fuc(a1-3)]GlcNAc6S
Method in brief: as §1

[10] = molecular target: Neu5Ac(a2-3)Gal6S(b1-4)GlcNAc
Method in brief: as §1

[11] = molecular target: Neu5Ac(a2-3)[GalNAc(b1-4)]Gal(b1-4)GlcNAc(b1-3)GalNAc
Method in brief: as §1

Neu5Ac(a2-6)Gal(b1-4)Glc = molecular target: Neu5Ac(a2-6)Gal(b1-4)Glc
Method in brief: as §1

[12] = molecular target: Neu5Ac(a2-6)Gal(b1-4)GlcNAc(b1-2)Man(a1-3)[GlcNAc(b1-2)Man(a1-6)]Man(b1-4)GlcNAc(b1-4)GlcNAc
Method in brief: as §1

[13] = molecular target: Neu5Ac(a2-6)Gal(b1-4)GlcNAc(b1-3)Gal(b1-4)GlcNAc(b1-3)Gal(b1-4)GlcNAc
Method in brief: as §1

[14] = molecular target: Neu5Ac(a2-6)GlcNAc(b1-4)GlcNAc
Method in brief: as §1

[15] = molecular target: Neu5Ac(a2-8)Neu5Ac(a2-8)Neu5Ac
Method in brief: as §1

Neu5Ac(b2-6)GalNAc = molecular target: Neu5Ac(b2-6)GalNAc
Method in brief: as §1

[16] = molecular target: Neu5Gc(b2-6)Gal(b1-4)GlcNAc
Method in brief: as §1

B1: Strep tagII-anxA1 (Homo sapiens), P04083 (protein)
chain: MAMVSEFLKQAWFIENEEQEYVQTVKSSKGGPGSAVSPYPTFNPSSDVAALHKAIMVKGVDEATIIDILTKRNNAQRQQIKAAYLQETGKPLDETLKKALTGHLEEVVLALLKTPAQFDADELRAAMKGLGTDEDTLIEILASRTNKEIRDINRVYREELKRDLAKDITSDTSGDFRNALLSLAKGDRSEDFGVNEDLADSDARALYEAGERRKGTDVNVFNTILTTRSYPQLRRVFQKYTKYSKHDMNKVLDLELKGDIEKCLTAIVKCATSKPAFFAEKLHQAMKGVGTRHKALIRIMVSRSEIDMNDIKAFYQKMYGISLCQAILDETKGDYEKILVALCGGN
GalNAc(b1-3)Gal
  glycan array binding signal (z-score): -0.664
GalNAc(b1-4)Gal(b1-4)Glc
  glycan array binding signal (z-score): 1.79
[1]
  glycan array binding signal (z-score): 3.56
[2]
  glycan array binding signal (z-score): 2.68
GlcNAc(b1-3)Gal
  glycan array binding signal (z-score): -0.607
[3]
  glycan array binding signal (z-score): 2.8
Kdn(a2-6)Gal(b1-4)GlcNAc
  glycan array binding signal (z-score): -0.606
Man(a1-2)Man(a1-3)Man
  glycan array binding signal (z-score): -0.123
[4]
  glycan array binding signal (z-score): -0.502
[5]
  glycan array binding signal (z-score): -0.529
[6]
  glycan array binding signal (z-score): -0.763
[7]
  glycan array binding signal (z-score): -0.209
[8]
  glycan array binding signal (z-score): -0.74
[9]
  glycan array binding signal (z-score): -0.736
[10]
  glycan array binding signal (z-score): -0.312
[11]
  glycan array binding signal (z-score): -0.294
Neu5Ac(a2-6)Gal(b1-4)Glc
  glycan array binding signal (z-score): 0.446
[12]
  glycan array binding signal (z-score): -0.496
[13]
  glycan array binding signal (z-score): 0.122
[14]
  glycan array binding signal (z-score): -0.032
[15]
  glycan array binding signal (z-score): -0.49
Neu5Ac(b2-6)GalNAc
  glycan array binding signal (z-score): -0.503
[16]
  glycan array binding signal (z-score): -0.654

Reference: the supplement of paper PMC8728848
